Screening data from PubChem.
Shown are actives, neighbours in structure and some others; about 13% of the full set was active somewhere.
L major viab: Leishmania major promastigote growth inhibition. Leishmania major promastigotes, resazurin fluorescence viability. inhibition, % at 10 µM. hit rate 9% among 200,000. AID 1063; in the data active = inhibition above about 50%;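 also: promastigotes grown with compound for 44 hours at 28 °C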
WT yeast gro inh: growth inhibition of WT yeast, mitochondrial fusion screen; inhibition, % at 10 µM; hit rate 2.1% among 190,000; AID 1362; mitochondrial fusion phenotypic screen, WT strain; in the data active = inhibition above about 58%; tested in S. cerevisiae
RAM network inh: yeast RAM network inhibition. S. cerevisiae dse1pr::URA3 reporter, 5-FOA growth OD615, 2 d; analog-sensitive cbk1-as2 kinase mutant strain. inhibition, % at 50 µM. hit rate 1.8% among 190,000. AID 868;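 active = inhibition above a set limit, 3 SD over mean compound inhibition, cut at about 8.4% in these data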;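 also: 0% = DMSO-only wells with no growth and 100% = 10 µM 1-NA-PP1 full growth; inhibition rescues growth on 5-FOA so higher OD means more RAM inhibition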
CHOP inh: inhibitors of CHOP induction in ER stress response; CHO-K1 CHOP-promoter luciferase, tunicamycin-induced, 15-18 h; inhibition, % at 10 µM; hit rate 3.8% among 220,000;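 active = compounds that reduced the stress-induced luciferase reporter signal by more than about 70% of percent inhibition, limit read from the data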;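 also: 0% = tunicamycin plus vehicle and 100% = wells without tunicamycin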
Numbers without * were called inactive; x = no result shown.

SMILES	L major viab	WT yeast gro inh	RAM network inh	CHOP inh
Cc1ccc(C)c2[nH]c(=O)c(C(c3nnnn3C3CCCC3)N3CCOCC3)cc12 (stereo not given)	9	4	0	12
Cc1ccc(CSCC(=O)NCc2ccco2)cc1	-5	-6	-1	4
COc1cc(-c2nnc(SCC(=O)N(C)C3CCS(=O)(=O)C3)o2)cc(OC)c1OC (stereo not given)	-6	2	2	-18
Cc1ccc(CNCc2cccnc2)s1	66*	-23	0	-8
CCOC(=O)N1CCN(C(=O)CN(c2ccc(Cl)c(C(F)(F)F)c2)S(C)(=O)=O)CC1	-3	13	1	0
COCCCn1c(SCC(=O)Nc2ccc(C(C)=O)cc2)nc2ccccc2c1=O	9	15	2	15
CCCN1CCN(CCCNC(=S)Nc2ccc3nc(N4CCN(CC)CC4)cc(C)c3c2)CC1	26	15	-1	4
O=c1cc(CN2CCN(C/C=C/c3ccccc3)CC2)c2cc(O)c(-c3ccccc3)cc2o1	80*	84*	-1	69
Cc1nc(=S)c2c([nH]1)-c1ccccc1CC21CCCCC1	x	x	x	-26
CCOC(=O)N1CCN(CC(O)COC2CC(C)CC(C)(C)C2)CC1 (stereo not given)	93*	33	2	27
COc1ccc(-c2nc(CSCC(=O)N3CCc4ccccc43)c(C)o2)cc1OC	17	-41	5	28
NC(=O)CSc1nnc(-c2ccc(S(=O)(=O)N3CCCC3)cc2)o1	-2	-15	3	-4
O=C(NCCc1ccccc1)N1c2ccccc2Sc2ccccc21	14	-4	9.8*	20
COCCOC(=O)c1c(C)oc2ccc(OC(=O)c3ccc4c(c3)OCO4)cc12	-3	24	10*	69
OC(COc1ccc2c(c1)OCO2)CN1CCCC1 (stereo not given)	2	-9	1	0
CCOC(=O)N1CCN(c2ncnc3c2[nH]c2ccc(F)cc23)CC1	29	5	1	71*
Cc1ccc(N2C(=O)CC(N3CCN(C4CCc5ccccc5C4)CC3)C2=O)cc1 (stereo not given)	87*	1	2	38
Clc1ccc(OCCn2ccnc2)c(Cl)c1	25	6	1	6
CCCc1nc([N+](=O)[O-])c(S(=O)(=O)c2ccccc2)n1CC(C)C	95*	1	0	-55
NS(=O)(=O)c1ccc(CCNC(=O)CSc2nnc3ccccn23)cc1	-9	5	0	2
CC(C)Cn1c(SCC(=O)N2CCc3ccccc3C2)nc2cc(Cl)ccc2c1=O	91*	14	8	46
CCCN(CCC)c1nc(NC2CCN(C(=O)OCC)CC2)nc(OC)n1	38	53	0	72*
Cc1cc(C(=O)Nn2c(C3CCCCC3)nc3ccccc3c2=O)ccc1[N+](=O)[O-]	13	74*	2	-4
Cc1cc(Cl)ccc1N=C1N=C(N)c2ccccc21	1	-3	8.9*	33
COc1ccc(/C=N/NC(=O)c2nc(-c3ccccc3)cc(-c3ccccc3)n2)cc1	46	0	1	-47
SMILES	L major viab	WT yeast gro inh	RAM network inh	CHOP inh
O=C(NCc1ccc(Cl)cc1)C(=O)NCC1OCCN1C(=O)c1cccs1 (stereo not given)	-4	1	3	17
CCOC(=O)c1cc(NC(=O)CC(C)(C)CC(=O)O)ccc1N1CCCCC1	x	x	x	28
O=C(NCc1ccccc1C(F)(F)F)C1CC(c2ccc(C(F)(F)F)cc2)=NO1 (stereo not given)	x	x	x	44
O=C(CN1CCN(Cc2ccc3c(c2)OCO3)CC1)Nc1ccc2c(c1)OCCO2	91*	8	2	-3
CCOC(=O)c1ccc(NC(=O)C(C)N2C(=O)c3ccccc3C2=O)cc1 (stereo not given)	-6	15	2	31
CC(=O)N1CCN(CC(=O)Nc2ccc([N+](=O)[O-])cc2Br)CC1	-5	-10	1	4
CN1CCN(C2=Cc3ccccc3Sc3cc(F)c(F)cc32)CC1	101*	95	2	24
Cc1ccccc1OCC(=O)N/N=C/c1cn(Cc2ccccc2)c2ccccc12	7	-3	5	73*
COc1ccc(NC(=O)CCN2C(=O)C3C4CCC(C4)C3C2=O)cc1 (stereo not given)	57*	3	0	1
O=C(CSc1nnc(-c2cnccn2)n1Cc1ccco1)c1ccccc1	3	99*	5	3
O=c1[nH]c(SCc2ccccc2)nc2ccsc12	-8	-11	3	-9
Cn1c(CSCc2ccc(Cl)cc2Cl)n[nH]c1=S	17	54	0	6
CCCCC1=C([O-])C2N=CC=CC2=[N+](c2ccccn2)C1=O (stereo not given)	-2	-1	0	2
CC(C)OC(=O)c1c(-c2ccc(C(C)C)cc2)csc1NC(=O)C1CCCO1 (stereo not given)	24	70*	8	37
Cc1ccc(C(=O)N/C(=C/C=C\c2ccccc2)C(=O)NCc2ccco2)cc1	42	-4	6	20
CCOc1ccc(-c2csc(/C(C#N)=C\c3ccc(O)c([N+](=O)[O-])c3)n2)cc1	-3	31	2	94*
COc1ccc(-c2nc(NC(=O)c3n[nH]c(=O)c4ccccc34)sc2C)cc1	63*	-17	1	100*
Cc1cc(C)c(S(=O)(=O)N2CCN(C(=O)c3cccs3)CC2)c(C)c1	62*	7	-1	26
CC(C)Cc1cc(C(=O)N2CCCC(CCC(=O)N(C)CCc3ccccn3)C2)no1 (stereo not given)	20	-10	1	33
CC12CCC(C/C1=N\N=C1\NC(=O)/C(=C\c3ccc(Cl)cc3)S1)C2(C)C (stereo not given)	-2	28	3	93*
Cc1nn(C)c(C)c1/C=C/C(=O)c1cccs1	72*	20	-1	-12
Cc1cccc(OCC(=O)N/N=C/c2sc(=O)n(Cc3cccc(C(=O)O)c3)c2Cl)c1	x	x	x	20
COc1ccccc1N1CCN(C(=O)COc2ccc(C)cc2Br)CC1	2	15	0	45
CCOC(=O)Cc1csc(NC(=S)NC(=O)c2cc(OC)cc(OC)c2)n1	-3	-4	1	-4
COc1ccc(CCNC(=O)c2cccs2)cc1OC	-10	-3	-1	8
SMILES	L major viab	WT yeast gro inh	RAM network inh	CHOP inh
Cc1ccc(-n2cc(C(=O)c3ccc(N4CCN(C)CC4)cc3)nn2)cc1Cl	101*	27	3	70*
CC(/C=N/NC(=O)c1cc(-c2ccccc2)nc2ccccc12)=C\c1ccco1	98*	13	5	25
OC1CCCN(Cc2c3ccccc3cc3ccccc23)C1 (stereo not given)	78*	11	1	22
CCCN1CCC(=O)N([C@H](CSc2ccc(OC)cc2)c2ccccc2)CC1	x	x	x	-34
Cc1cccc(C(=O)NC(=S)N2CCc3ccccc3C2)c1	-8	52	1	4
CCOC(=O)N/N=C\c1ccc([N+](=O)[O-])s1	39	-9	-1	-6
OC(COc1ccc(-c2ccccc2)cc1)CN1CCOCC1 (stereo not given)	93*	0	1	15
COc1cccc(-c2cc(C(=O)Nc3c(C)nn(Cc4ccccc4C)c3C)no2)c1	52*	-5	1	70*
